# Reference: PubChem BioAssay (Tox21)
# Unmarked numbers belong to inactive results. Calls of active or inactive are those of the source. Calls follow the shape of the dose curve; as a rule, active = well fitted curve in the direction sought with a large enough effect in the repeat runs; inconclusive = weak or mixed curves; inactive = flat fitted curve, though single readings scatter.
# Assay: qHTS assay to test for compound auto fluorescence at 460 nm (blue) in HepG2 cells (AID 720687)
# Settings: autofluorescence 405/460 nm, 1 h; series mostly up to 46 µM; fluorescence, % of fluorescent control: at the top concentration
# Excerpt: U.S. Tox21 Program National Center for Advancing Translational Sciences [NCATS] NIH Chemical Genomics Center [NCGC] U.S. Environmental Protection Agency [EPA] National Institutes of Environmental Health Sciences [NIEHS] National Toxicology Program [NTP] U.S. Food and Drug Administration [FDA] Tox21 Assay Overview: Compound auto fluorescence often interferes with screening of the compound library against various biological targets and signaling pathways. Some of these compounds may have fluorophoric properties. Such properties may interfere with the assay outputs resulting in false positives and/or negatives. To decrease such complications and ensure the compound activities are relevant in terms of biological response, the Tox21 10K compound library was screened for auto fluorescence. From the fluorophores used as reporter signals in our screening assays, the auto fluorescence equivalencies of compounds against three fluorophores have been evaluated: Triamterene, Fluorescein and Rose Bengal sodium for blue, green and red fluorescence, respectively. The fluorescence intensities were measured using Excitation/Emission wavelengths at 405/460nm, 485/535nm and 540/590nm for blue, green and red labels, respectively. This assay includes the blue fluorescence data.
# Tox21 Assay Protocol Summary: 2,000 HepG2 cells in 5 uL of culture medium (MEM containing 10% FBS) per well were dispensed into black wall/clear bottom 1536-well plates using a Multidrop Combi Dispenser (ThermoFisher Scientific, Waltham, MA). The assay plates were incubated overnight at 37 C to allow cell attachment to the well bottom, followed by the transfer of 23 nL compound or DMSO vehicle by a pintool work station (Kalypsys , San Diego, CA). After the assay plates were incubated for 1 hr at 37 C and 5% CO2, fluorescence intensities in the assay plates were measured by an Envision (PerkinElmer, Shelton, CT) plate reader using three labels for measuring blue, green and red fluorescence at […] 460, 535 and 590 nm respectively.
# % is scaled to controls: 0 for no effect and ±100 for the full control effect.
SMILES,"fluorescence, % of fluorescent control",Potency
O=C1CN=C(c2ccccc2)c2cc(Cl)ccc2N1,-0.0069%,
c1ccccc1,-0.0192% [at 91.3 µM],
OCC(c1ccc(Cl)cc1)c1ccc(Cl)cc1,-0.0008% [at 91.3 µM],
CCc1cc(OC)c(C[C@@H](C)N)cc1OC,-0.13% [at 95.7 µM],
CC(=O)Oc1ccc2c3c1O[C@H]1[C@@H](OC(C)=O)C=C[C@H]4[C@@H](C2)N(C)CC[C@@]341,,inactive
CCC1(c2ccccc2)C(=O)NC(=O)N(C)C1=O (stereo not given),7.2%,
CC(C)(O)[C@@H]1[C@H]2OC(=O)[C@@H]1[C@]1(O)C[C@H]3O[C@]34C(=O)O[C@H]2[C@]14C,,inactive
O[C@H]1[C@H]2[C@H](O)CCCN2C[C@H]1O,-0.0428%,
O=C(NC(=O)c1c(F)cccc1F)Nc1ccc(Cl)c(Oc2ncc(C(F)(F)F)cc2Cl)c1,-0.0349%,
CC[C@H]1[C@@H]2C[C@H]3[C@@H]4N(C)c5ccccc5[C@]45C[C@@H](C2[C@H]5O)N3[C@@H]1O (stereo not given in full),-0.099% [at 18.6 µM],
ClC1=C(Cl)[C@]2(Cl)[C@@H]3[C@@H](Cl)[C@H]4O[C@H]4[C@@H]3C1(Cl)C2(Cl)Cl,-0.0251% [at 91.3 µM],
CCCC(C)(COC(N)=O)COC(=O)NC1CC1 (stereo not given),-0.0388%,
Cc1ccc(N(SC(F)(Cl)Cl)S(=O)(=O)N(C)C)cc1,0.0238% [at 91.3 µM],
CNC(=O)Oc1ccccc1C(=O)Nc1ccccc1,0.0094%,
Cc1ccc(O)cc1C,,inactive
c1ccc(C2(N3CCCC3)CCCCC2)cc1,1.03%,
C/C(=C\c1csc(C)n1)[C@@H]1C[C@@H]2O[C@]2(C)CCC[C@H](C)[C@H](O)[C@@H](C)C(=O)C(C)(C)[C@@H](O)CC(=O)O1,-0.116%,
CC(C)[C@@]1(NC(=O)[C@@H]2C[C@@H]3c4cccc5[nH]cc(c45)C[C@H]3N(C)C2)O[C@@]2(O)[C@@H]3CCCN3C(=O)[C@H](Cc3ccccc3)N2C1=O,,inactive
CCON=O,0.0044%,
CC(N)Cc1ccc2c(c1)OCO2 (stereo not given),-0.0567%,

SMILES,"fluorescence, % of fluorescent control",Potency
C[C@]12CC[C@@H]3c4ccc(OC(=O)N(CCCl)CCCl)cc4CC[C@H]3[C@@H]1CC[C@@H]2OP(=O)(O)O,,inactive
COC1=CC=C2[C@H]3Cc4ccc(OC)c5c4[C@@]2(CCN3C)[C@H]1O5,,inactive
CCOC(=O)C(O)(c1ccc(Cl)cc1)c1ccc(Cl)cc1,,inactive
C=C[C@H]1CN2CC[C@H]1C[C@@H]2[C@@H](O)c1ccnc2ccccc12,-0.0513%,
CN[C@H]1C[C@@H](N)[C@H](O)[C@@H](O[C@@H]2O[C@H](CO)[C@H](O)[C@@H]3OC4(O[C@H]23)O[C@H](C(N)CO)[C@H](O)[C@H](O)[C@H]4O)[C@@H]1O (stereo not given in full),,inactive
CN1c2ccccc2C(NCCCCCCC(=O)O)c2ccc(Cl)cc2S1(=O)=O (stereo not given),0.136%,
O=C(O)/C=C/C(=O)O,,inactive
CC(C)C[C@H]1C(=O)N2CCC[C@H]2[C@]2(O)O[C@](NC(=O)[C@@H]3C[C@@H]4c5cccc6[nH]cc(c56)C[C@H]4N(C)C3)(C(C)C)C(=O)N12,0.675%,
C[C@]12C=CC(=O)C=C1CC[C@@H]1[C@@H]2CC[C@]2(C)OC(=O)CC[C@@H]12,0.173%,
CN(C)CCCCCCN(C)C,0.0066% [at 91.3 µM],
Oc1cccc[c]1[Hg][Cl],0.005%,
Oc1cc[c]([Hg][Cl])cc1,,inactive
C[N+]1(C)CCCCC1COC(=O)C(O)(c1ccccc1)c1ccccc1 (stereo not given),0.0167%,
CCCCNC(C)(C)[P+](=O)O,0.0073%,
CN1CC[C@@]23CCCC[C@@H]2[C@@H]1Cc1ccc(O)cc13,-0.255%,
CC(=O)O[C@H]1C[C@H](O[C@H]2[C@@H](O)C[C@H](O[C@H]3[C@@H](O)C[C@H](O[C@H]4CC[C@@]5(C)[C@H](CC[C@@H]6[C@@H]5C[C@@H](O)[C@]5(C)[C@@H](C7=CC(=O)OC7)CC[C@]65O)C4)O[C@@H]3C)O[C@@H]2C)O[C@H](C)[C@H]1O[C@@H]1O[C@H](CO)[C@@H](O)[C@H](O)[C@H]1O,0.131%,
C[N+]1(C)[C@@H]2CC[C@H]1CC(OC(=O)c1c[nH]c3ccccc13)C2 (stereo not given in full),0.0797%,
CC(=O)OC1CN2CCC1CC2 (stereo not given),0.0832%,
CN(C)[C@H](Cc1ccccc1)c1ccccc1,-0.171%,
CNC(C)CC1CCCCC1 (stereo not given),0.0743%,
